About 79,000 compounds went through this panel and 15% of them were active in at least one assay; those are over-represented in the sample as a whole. Unmarked numbers belong to inactive results. Activity calls are given as the source filed them. Cut-off read from the data, not from the text of the source: active = growth inhibition above about 70%; inactive = the rest.

Assay [1] is described as follows: NCI Yeast Anticancer Drug Screen. Data for the rad50 strain (AID 155).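 Note: 0% = growth of vehicle-only cultures of the same strain.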 As to conditions: S. cerevisiae rad50 strain growth inhibition, stronger effect = higher value. The essentials:
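Inhibition values express reduced yeast growth in compound-treated cultures relative to vehicle-treated controls.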

A short description of assay [2]: NCI Yeast Anticancer Drug Screen. Data for the mec2-1 strain (AID 157). The note with it: S. cerevisiae mec2-1 strain, stronger effect = higher value. A digest of the protocol:
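Each compound was tested on mec2-1 yeast, a strain altered in DNA damage repair or cell cycle control. Growth inhibition is reported relative to vehicle.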

The nature of assay [3]: NCI Yeast Anticancer Drug Screen. Data for the sgs1 mgt1 strain (AID 161).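 Note: 0% = growth of cultures given vehicle only.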 As to conditions: S. cerevisiae sgs1 mgt1 strain, stronger effect = higher value. The essentials: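 Inhibition of yeast growth, normalised to vehicle-treated controls, is reported for a strain bearing genetic alterations in DNA damage repair.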
Assay [4] is described as follows: NCI Yeast Anticancer Drug Screen. Data for the cln2 rad14 strain (AID 165).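 Note: 0% = growth equal to vehicle treated cultures.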 As to conditions: S. cerevisiae cln2 rad14 strain, stronger effect = higher value. A digest of the protocol:
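Test compounds were added to cln2 rad14 yeast cultures; inhibition of growth was then determined by comparison with vehicle treatment.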

The nature of assay [5]: NCI Yeast Anticancer Drug Screen. Data for the bub3 strain (AID 167). The note with it: S. cerevisiae bub3 mutant strain, stronger effect = higher value. A digest of the protocol:
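Steps: expose the mutant yeast strain to compound; grow alongside vehicle-treated cultures; measure growth; express inhibition against the vehicle cultures.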

Assay [6] can be described thus: NCI Yeast Anticancer Drug Screen. Data for the mlh1 rad18 strain (AID 175). The note with it: S. cerevisiae mlh1 rad18 strain growth inhibition, stronger effect = higher value. The essentials: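 Inhibition values reflect reduced growth of mutant yeast versus vehicle-treated controls following compound exposure; the mutations affect DNA damage repair.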
The mark [7] stands for this setting: at 5.0 µM (retest, dose inferred, filed as 0.5).
The mark [8] stands for this setting: at 50.0 µM (retest, dose inferred, filed as 5.0).

For `CC(=Nc1ccc(N(C)C)cc1)c1ccccc1`, the growth inhibition in assay [1] (setting [7]) is -8%; in assay [1] (setting [8]), 60%; in assay [1] (at 50.0 µM), 69.7%; in assay [2] (setting [7]) it was -11%; in assay [2] (setting [8]), 78% (active); in assay [2] (at 50.0 µM) it was 54.8%. In addition, the growth inhibition was -5% in assay [3] (setting [7]); 70% (active) in assay [3] (setting [8]); 46% in assay [3] (at 50.0 µM); -26% in assay [4] (setting [7]); 53% in assay [4] (setting [8]); 45.4% in assay [4] (at 50.0 µM). Moreover, the growth inhibition in assay [5] (setting [7]) is -15%; in assay [5] (setting [8]), 88% (active); in assay [5] (at 50.0 µM) it was 71.7% (active); in assay [6] (setting [7]), -15%; in assay [6] (setting [8]), 78% (active); in assay [6] (at 50.0 µM), 71% (active).
For the compound `CCCCc1c2c(nc3c1CCc1cc4cc5c(nc4nc1-3)-c1nc3c(c(CCCC)c1CC5)CCC/C3=N/OC)/C(=N\OC)CCC2`, the growth inhibition was 0% in assay [1] (setting [7]); 76% (active) in assay [1] (setting [8]); 94.2% (active) in assay [1] (at 50.0 µM); 2% in assay [2] (setting [7]); 94% (active) in assay [2] (setting [8]); 96% (active) in assay [2] (at 50.0 µM). The growth inhibition in assay [3] (setting [7]) is -4%; in assay [3] (setting [8]), 90% (active); in assay [3] (at 50.0 µM), 95.8% (active); in assay [4] (setting [7]) it was -22%; in assay [4] (setting [8]) it was 93% (active); in assay [4] (at 50.0 µM), 95.3% (active). The growth inhibition was -5% in assay [5] (setting [7]); 90% (active) in assay [5] (setting [8]); 95.9% (active) in assay [5] (at 50.0 µM); -11% in assay [6] (setting [7]); 93% (active) in assay [6] (setting [8]); 95.7% (active) in assay [6] (at 50.0 µM).
On to `NNCc1cc(Cl)c2cccnc2c1O`, for which the growth inhibition in assay [1] (setting [7]) was 18%; in assay [1] (setting [8]), 96% (active); in assay [1] (at 50.0 µM) it was 98.8% (active); in assay [2] (setting [7]), 6%; in assay [2] (setting [8]), 99% (active); in assay [2] (at 50.0 µM), 98.8% (active). Moreover, the growth inhibition in assay [3] (setting [7]) is 7%; in assay [3] (setting [8]), 98% (active); in assay [3] (at 50.0 µM), 98.5% (active); in assay [4] (setting [7]), -8%; in assay [4] (setting [8]), 98% (active); in assay [4] (at 50.0 µM), 97.5% (active). Further, the growth inhibition in assay [5] (setting [7]) is -1%; in assay [5] (setting [8]), 98% (active); in assay [5] (at 50.0 µM) it was 99% (active); in assay [6] (setting [7]) it was 9%; in assay [6] (setting [8]) it was 98% (active); in assay [6] (at 50.0 µM) it was 98.7% (active).
Regarding `O=C1NN(C2=NNC3(C(=O)N2)c2ccccc2-c2ccccc23)C(c2ccccc2)=N/C1=C/c1ccc(O)cc1`, the growth inhibition in assay [1] (setting [7]) was 1%; in assay [1] (setting [8]) it was -14%; in assay [1] (at 50.0 µM), 21.4%; in assay [2] (setting [7]), -14%; in assay [2] (setting [8]), 9%; in assay [2] (at 50.0 µM) it was 50%. Moreover, the growth inhibition was -9% in assay [3] (setting [7]); 23% in assay [3] (setting [8]); 65% in assay [3] (at 50.0 µM); -6% in assay [4] (setting [7]); 21% in assay [4] (setting [8]); 7% in assay [4] (at 50.0 µM). Besides, the growth inhibition is -14% in assay [5] (setting [7]); 9% in assay [5] (setting [8]); 81.5% (active) in assay [5] (at 50.0 µM); -43% in assay [6] (setting [7]); 28% in assay [6] (setting [8]); 83.2% (active) in assay [6] (at 50.0 µM).
As to `COC(=O)c1cc(OC)c(OC)c(OC)c1`, the growth inhibition is 4% in assay [1] (setting [7]); 72% (active) in assay [1] (setting [8]); 4.25% in assay [1] (at 50.0 µM); 1% in assay [2] (setting [7]); 18% in assay [2] (setting [8]); -0.5% in assay [2] (at 50.0 µM). For the same compound, the growth inhibition is 2% in assay [3] (setting [7]); 29% in assay [3] (setting [8]); -13.1% in assay [3] (at 50.0 µM); 2% in assay [4] (setting [7]); 60% in assay [4] (setting [8]); -23.3% in assay [4] (at 50.0 µM). Moreover, the growth inhibition in assay [5] (setting [7]) was 2%; in assay [5] (setting [8]) it was 70% (active); in assay [5] (at 50.0 µM), 36.9%; in assay [6] (setting [7]), -1%; in assay [6] (setting [8]), 48%; in assay [6] (at 50.0 µM), 0.25%.
As to `Oc1ccc(CNCc2ccccc2)c2cccnc12`, the growth inhibition in assay [1] (setting [7]) was 20%; in assay [1] (setting [8]) it was 98% (active); in assay [1] (at 50.0 µM) it was 98.4% (active); in assay [2] (setting [7]), 4%; in assay [2] (setting [8]) it was 97% (active); in assay [2] (at 50.0 µM), 97% (active). The growth inhibition was 0% in assay [3] (setting [7]); 98% (active) in assay [3] (setting [8]); 96.2% (active) in assay [3] (at 50.0 µM); -26% in assay [4] (setting [7]); 96% (active) in assay [4] (setting [8]); 94.6% (active) in assay [4] (at 50.0 µM). For the same compound, the growth inhibition in assay [5] (setting [7]) is -5%; in assay [5] (setting [8]), 99% (active); in assay [5] (at 50.0 µM) it was 98.1% (active); in assay [6] (setting [7]), 4%; in assay [6] (setting [8]), 99% (active); in assay [6] (at 50.0 µM) it was 98.2% (active).
For `CNC(=O)N/N=C/c1ccc([N+](=O)[O-])o1`, the growth inhibition in assay [1] (setting [7]) was 12%; in assay [1] (setting [8]), 40%; in assay [1] (at 50.0 µM) it was 65.2%; in assay [2] (setting [7]), 4%; in assay [2] (setting [8]), 22%; in assay [2] (at 50.0 µM), 38.6%. Moreover, the growth inhibition in assay [3] (setting [7]) was 7%; in assay [3] (setting [8]), 29%; in assay [3] (at 50.0 µM), 70.3% (active); in assay [4] (setting [7]), 9%; in assay [4] (setting [8]), 15%; in assay [4] (at 50.0 µM) it was 11.8%. Moreover, the growth inhibition in assay [5] (setting [7]) is 10%; in assay [5] (setting [8]) it was 38%; in assay [5] (at 50.0 µM), 34%; in assay [6] (setting [7]), 12%; in assay [6] (setting [8]), 48%; in assay [6] (at 50.0 µM) it was 71.5% (active).

The values above are taken from PubChem BioAssay (NCI).
